Reference: PubChem BioAssay AID778 (Sanford-Burnham Center for Chemical Genomics, 2007)
Out of some 96,000 compounds screened, about 20,000 (21%) were called active.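 How the source made its calls: active means CYP2C19 inhibition above a set limit at 5 µM in the primary screen (cut at about 50% in these data); inactive means the rest.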 The list is a sample of the results.

molecular target: Cytochrome P450 2C19 (Homo sapiens) (UniProt P33261); assay: blockers of cytochrome P450 2C19 activity – biochemical, luminescence, ADME assay, primary screen (AID 778); details: CYP2C19 Supersomes, luciferin-H EGE luminescence, 30 min; at 5 µM; hits give high values;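 further: plate controls were negative control wells for no effect and 2.5 mM tranylcypromine positive control for full effect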
Sequence (P33261 whole entry, looked up): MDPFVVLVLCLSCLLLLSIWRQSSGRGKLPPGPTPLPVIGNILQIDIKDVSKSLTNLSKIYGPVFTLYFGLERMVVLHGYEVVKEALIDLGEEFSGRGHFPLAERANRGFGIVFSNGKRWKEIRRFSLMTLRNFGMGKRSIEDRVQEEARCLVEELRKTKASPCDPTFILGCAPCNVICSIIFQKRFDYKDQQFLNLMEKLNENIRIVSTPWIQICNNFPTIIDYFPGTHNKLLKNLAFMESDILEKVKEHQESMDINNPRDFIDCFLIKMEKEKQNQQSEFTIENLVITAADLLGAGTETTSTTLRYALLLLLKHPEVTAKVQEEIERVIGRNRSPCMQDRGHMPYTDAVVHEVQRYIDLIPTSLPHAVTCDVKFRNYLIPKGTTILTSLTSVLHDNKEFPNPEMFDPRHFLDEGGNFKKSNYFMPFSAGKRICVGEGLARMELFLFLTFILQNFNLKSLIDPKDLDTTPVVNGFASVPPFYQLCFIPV

inhibition, active:
O=C(COc1ccccc1)NCCc1nc2ccccc2[nH]1 65.9%
COc1ccc(N2CCN(CCNC(=O)c3nnc(Cc4c(F)cccc4Cl)o3)CC2)cc1 77.3%
O=C(CN1CCN(c2ccccc2F)CC1)c1ccc2c(c1)OCO2 67.3%
Cc1ccc(SCC(=O)c2sc(-c3ccccc3)nc2C)cc1 60.9%
CC1CCCC(NC(=O)CSc2nccn2C)C1C (centres undefined) 97.2%
O=C(Nc1nsc(-c2ccccc2)n1)c1ccncc1 93.3%
Clc1ccc(COn2c(-c3ccc(Cl)cc3Cl)nc3ncccc32)cc1 96.6%
COCCn1c(C)cc(C(=O)CSc2ncnc3sc4c(c23)CCC4)c1C 57.5%
CC1(C)NC(=O)N(CCCCSc2ccc(Cl)cc2)C1=O 87.5%
Cc1ccc(-c2nc(COC(=O)c3c(C)noc3C)cs2)cc1 54%
CCOc1cc(C(=O)N2CCc3cc(OC)c(OC)cc3C2)ccc1OC(F)F 51.6%
Cc1ncc(CC(=O)n2cc(C(=O)c3cc(Cl)ccc3O)cn2)s1 61%
O=C(Nc1ccc2c(c1)OCCO2)c1ccc(Cl)c(S(=O)(=O)N2CCCCC2)c1 96.4%
O=c1cc(Cn2nnc(-c3ccc(Cl)cc3)n2)nc2sccn12 65.5%
Cc1ccc(NC(=O)N2CCC(c3nc4c(nnn4Cc4c(F)cccc4Cl)c(=O)[nH]3)CC2)cc1 95.1%
CCOC(=O)CN(C(=O)CN1CCOCC1)c1ccc(Br)cc1 64.6%
c1ccc(COc2nsnc2N2CCOCC2)cc1 98.5%
O=C(CC(NS(=O)(=O)c1ccc(Cl)cc1)c1ccco1)NC1CCCC1 (centres undefined) 62.5%
COc1cnc(SCc2ccc(Cl)c(Cl)c2)nc1Cl 52.9%

inhibition, inactive:
CCCCc1cc(=O)oc2cc(C)cc(OCc3nn[nH]n3)c12 11.2%
CCn1c(=N)n(CC(=O)c2cccc(OC)c2)c2ccccc21 -12.1%
O=C(NCc1ccco1)C1CCCN(S(=O)(=O)c2ccccc2)C1 (centres undefined) 40.8%
CCOC(=O)C1(S(=O)(=O)c2ccc(Cl)cc2)CCN(Cc2ccccc2)CC1 42.5%
CC(C)(C)Oc1ncc(Br)c(OC(C)(C)C)n1 -12.1%
CC(N)C12CC3CC(CC(O)(C3)C1)C2 (centres undefined) 6.1%
Cc1nn(-c2ccccc2)c2c1C(=O)NC(=O)C(C)(C)C2 28%
CCOC(=O)C(=O)Nc1nc(-c2ccccc2)c(CC)s1 3.5%
O=C(O)CC(c1ccccc1)n1cnnn1 (centres undefined) -12.4%
Cc1cc(C)c(C#N)c(SCc2[nH]nc3c2C(c2ccccc2)C(C#N)=C(N)O3)n1 (centres undefined) -13.6%
O=C(O)C1CCCN1S(=O)(=O)c1ccc2c(c1)CCC2 (centres undefined) -10.4%
OC1CN=C2Sc3ccccc3N2C1 (centres undefined) -7.4%
O=C(CN1CCOCC1)N1CCCc2c1c(=O)oc1ccc(OCc3ccccc3)cc21 29.5%
O=C(Nc1cc(=O)[nH]c2ncnn12)c1ccccc1Cl 2.2%
CN(Cc1nc2ccccc2c(=O)[nH]1)Cc1cc(=O)oc2ccc3ccccc3c12 2.9%
CCc1nnc(NS(=O)(=O)c2ccc(N=Cc3c(C)[nH]n(-c4ccc(C)cc4)c3=O)cc2)s1 -2.3%
O=c1[nH][nH]c(=O)c2cc(N3CCCC3)ccc12 0.9%
C=CCN(N=Nc1cccc([N+](=O)[O-])c1)c1cccc([N+](=O)[O-])c1 19.3%
COc1cccc(N2CCN(C(=O)C3CCCN(S(=O)(=O)c4cnc[nH]4)C3)CC2)c1 (centres undefined) 25.3%
O=C(O)CC(Cn1cnnn1)c1ccccc1 (centres undefined) -11.5%
Cc1cc(OC(=O)c2ccc(Cl)cc2)cc(=O)n1C -5.3%
CC(Oc1ccc(-c2ccccc2)c(F)c1)c1ccn(S(=O)(=O)c2cccc3ccccc23)n1 (centres undefined) 25%
CCc1c(O)nc(SCC(=O)Nc2ccccc2)n(C(C)CC)c1=O (centres undefined) 0.7%
CSc1nc(C)nc2c1c(=O)n(C)c(=O)n2C -8.7%
CCOC(=O)c1[nH]c(C)c(C(=O)OCC(=O)N2c3ccccc3CC2C)c1C (centres undefined) 0.9%
O=C(CSCc1ccccc1Cl)NNC(=O)c1ccccc1 40.1%
CCn1c(SCC(=O)c2ccc3ccccc3c2)nnc1-c1cccs1 15.7%
O=S(=O)(O)CCN1CCOCC1 2.1%
COc1cccc(-n2c(Cc3cc(=O)[nH]c(=O)[nH]3)nnc2SCC(=O)Nc2ccccc2)c1 -8.7%
CC(=O)Oc1ccc(C(C)=O)c2c1OCCO2 12.1%
COc1cccc(N(CC(=O)NC2CCCC2)C(=O)Cn2nnc(-c3ccc(C)cc3)n2)c1 28.4%
COc1cc(/C=N/Nc2nn3cnnc3c3ccccc23)cc(OC)c1OC 18.8%
CC12CN(Cc3ccccc3)CC(C)(CN(Cc3ccccc3)C1)C2=NO 15.1%
CC(C)NS(=O)(=O)c1ccc(OCC(=O)Nc2ccc3c(c2)OCCO3)cc1 28.9%
CC1CN(C2CCCCC2)c2nc3c(c(=O)n(C)c(=O)n3C)n2C1 (centres undefined) 29.5%
Cc1cc(-n2nc(C)cc2C)n2nc(C)c(-c3ccccc3)c2n1 21.4%
Nc1c(-c2ccc(F)cc2)cnn1C1CCS(=O)(=O)C1 (centres undefined) -15.6%
COc1ccc(-c2nnc(SC(C)C#N)o2)cc1 (centres undefined) 10.9%
COCc1[nH][nH]c(=O)c1C=Nc1ccc(F)cc1F -10.3%
O=C(Nc1ccc2ccccc2c1)Nc1ccc2snnc2c1 5.2%
O=C(CNC(=O)c1ccccc1)NCC(=O)OCc1ccc(Cl)cc1 7.3%
CCOc1ccc2nc(SC(CC)C(=O)Nc3cc(C)on3)sc2c1 (centres undefined) 0.6%
O=C(O)CSCc1ccc(C(=O)O)o1 -3%
C=CCn1c(SCC(=O)/C(C#N)=C(\C)N)nc2sc(C)c(C)c2c1=O 6.6%
CCCCn1c(=S)[nH]c2cc(S(=O)(=O)N3CCCCC3)ccc21 25.4%
CCOC(=O)Nc1ccc(NC(=O)OCC)cc1 -15.6%
CCOc1ccc(Cn2c(SCCCCC#N)nc3c2c(=O)n(C)c(=O)n3C)cc1OCC 20.4%
COc1cc(C2C(C(=O)c3ccc(C)o3)=C(O)C(=O)N2CCc2ccccc2)ccc1O (centres undefined) -1.7%
COC(=O)c1ccc(NC(=O)CSc2nnc(Cc3cccn3C)n2-c2ccc(F)cc2)cc1 22.5%
Cc1ccc(OS(=O)Nc2cccc3nccnc23)cc1 (centres undefined) 38.8%
NC(=O)Cn1c(=O)oc2ccccc21 -6.4%
CCOc1cc(/C=C2/N=C(c3ccc(C(C)(C)C)cc3)OC2=O)cc(Cl)c1OS(C)(=O)=O 14.4%
CC1CC2=C(CC1/C=N/NC(N)=S)C(C)(C)CCC2 (centres undefined) 30.6%
Oc1ccc(-c2onc3ccc(Cl)cc23)cc1 19%
CCOC(=O)Cn1c(-c2cccnc2Cl)nc2ccccc21 -2%
Cn1c(CN2CCOCC2)nc2cc(NC(=O)c3ccc(Cl)cc3)ccc21 4.8%
Cc1[nH]n(-c2ccccc2)c(=O)c1CCOC(=O)c1ccc(C(F)(F)F)cc1 31.8%
Cc1ccc(N(C(=O)CC2NC(=O)NC2=O)C2(C(=O)NC3CCCC3)CCCCC2)cc1 (centres undefined) -3.8%
Cc1cc(C)nc(N(C#N)CC(=O)Nc2ccccc2)n1 -2.6%
N#CCSc1nc2ccccc2c(=O)n1-c1ccccc1 13.3%
COc1cccc(-n2cc(C(=O)O)c3ccccc3c2=O)c1 1.5%
COc1ccc(NC(=O)c2cccc(NC(=O)c3ccco3)c2)c(OC)c1 15.1%
CCc1ccc(-c2cc(C(=O)NCc3ccco3)c3ccccc3n2)s1 11.6%
COc1ccc(C2C3=C(OC(C)=O)c4ccccc4C3=Nc3c2c(=O)n(C)c(=O)n3C)cc1 (centres undefined) -6.9%
O=C(CSc1nc2cc3c(cc2c(=O)n1CCC1=CCCCC1)OCO3)NCc1ccco1 7.2%
CCC(C)NC(=O)c1c(N)n(/N=C/c2cccs2)c2nc3ccccc3nc12 (centres undefined) 13.8%
COc1ccc(OC)c(C(=O)c2ccc(C(=O)O)cc2)c1 -2.7%
Cc1cc(C)nc(NC(=O)C(C)N2C(=O)c3ccccc3C2=O)n1 (centres undefined) -21.4%
CCOc1ccc(-c2nnc(-c3ccco3)o2)cc1 19%
Cc1nc(SCC(=O)c2ccccc2)c([N+](=O)[O-])[nH]1 23.7%
COC(=O)c1ccc(NC(=O)C(C)N2C(=O)c3ccccc3C2=O)cc1 (centres undefined) 11.8%
Cc1ccccc1NC(=S)Nc1cccc([N+](=O)[O-])c1 46.2%
O=C(c1cccs1)N1CCC(c2nc3ccccc3s2)CC1 35.6%
CCCS(=O)(=O)C(=C1Nc2ccccc2N1)S(=O)(=O)CCC 8.6%
N#Cc1cc([N+](=O)[O-])ccc1Oc1cccc(/C=N/NC(=O)c2ccc(Cl)cc2)c1 41.8%
CN(C)Cc1c(C#N)c2ccccc2n1C -0.3%
CN1CCN(CC(=O)C23CC4CC(CC(C4)C2)C3)CC1 12%
FC(F)(F)c1cc(-c2cccs2)nc(NCc2ccco2)n1 20.5%
CSC1=NCCN1C(=O)c1ccc(S(=O)(=O)N2CCOCC2)cc1 13.3%
COc1ccc(NC(=O)CSc2nc(N)c(-c3ccccc3)c(=O)[nH]2)cc1 2%
